SMILES strings stand for the structures. In all, about 2,400 compounds went through this assay and about 25 (1%) were called active.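 The calls were made as follows: active = replicate-average signal at least 3 plate SD below neutral wells, shown as high inhibition, flagging enzyme-inhibiting false positives; inactive = the rest.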 Not all results are given here.

What is called inhibition is the change of the read-out against control, counted positive when it falls.

The subject of the assay is Beta-galactosidase (Escherichia coli), counter-screen for EBI2 antagonists. Put plainly: E. coli beta-galactosidase enzyme inhibition, confirmation, counter-screen for EBI2 antagonist project, biochemical, luminescence, single concentration (AID 652176).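 Also: 0% = DMSO wells with enzyme and 100% = wells lacking enzyme; higher means stronger loss of beta-gal luminescence.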 As to conditions: purified beta-galactosidase, luminescent Galacton Star, 15 min; at 5 µM; stronger effect = higher value. Background: A counterscreen serves to expose hits that act by an unwanted route or on another target.
For `N#CC(=C1CCCC1)c1nc(-c2ccc(Cl)cc2)cs1`, the inhibition was -15.6% (inactive). Under `COc1ccc(C(=O)/C=C/c2ccc(OC3CSC3)cc2)cc1` stands 4.77% (inactive); under `O=C(/C=C/c1cccc([N+](=O)[O-])c1)N1CCN(Cc2ccccc2)CC1`, -5.48% (inactive). Under `CC(=O)c1nn(-c2ccc(C)cc2)cc1C(=O)c1cccc(Br)c1` stands -0.17% (inactive); under `COc1cccc(NC(=O)Cn2c3ccc(F)cc3c3nc4n(c(=O)c32)CCS4)c1`, 1.47% (inactive).

Regarding `COc1ccc(-c2cc(NC=O)c3ncc(-c4cccc(C(=O)N(C)C)c4)n3c2)c(OC)c1`, the inhibition was -10.8% (inactive). The value for `O=C(CSc1ccccc1)Nc1cc(Cl)ccc1Oc1ccccc1` was -9.14% (inactive). The value for `CCOc1ccc(C(C)=O)cc1COC(=O)c1cnc(Cl)c(Cl)c1` was -6.96% (inactive). The value for `O=C(NCCNc1ccc([N+](=O)[O-])cc1)c1cccc2c(Br)cccc12` was 3.17% (inactive); that for `CCCCC(=O)N(C)c1c(CC)nc2c(OCc3ccc(Cl)cc3Cl)cccn12` was -8.17% (inactive); that for `O=C(c1cc2ccccc2o1)N1CCN(S(=O)(=O)c2ccc(Cl)s2)CC1` was 3.41% (inactive). For the compound `Cc1ccc(S(=O)(=O)N2CCN(C(=O)CSc3cc(C)ccc3C)CC2)c(C)c1`, the inhibition is 2.31% (inactive). Under `Cc1cccc(N=C2NC(=O)/C(=C/c3cn(C)c4ccccc34)S2)c1` stands 8.09% (inactive); under `O=C(NCc1ccc(Cl)cc1)c1cc(=O)nc2sc(-c3ccccc3)nn12`, 2.99% (inactive). Under `CCOC(=O)N1CCN(C(=O)CSc2ccc(Cl)cc2)CC1` stands 5.7% (inactive); under `O=C(c1cc2cc(F)ccc2[nH]1)N1CCN(c2ccc(F)cc2)CC1`, 1.06% (inactive); under `CCCCN=C1C([N+](=O)[O-])=CC=C2C1=NC1(CCCCC1)N2O`, -14.2% (inactive).

Take `CCOC(=O)N1CCN(C(=O)COc2ccc(Cl)cc2C)CC1`: the inhibition was 11% (inactive).

For `COc1ccc(C(C(=O)NC2CCCCC2)N(C(=O)c2snc(C(N)=O)c2N)c2ccccc2OC)cc1` (configuration not stated), the inhibition is 1.73% (inactive). Turning to `COc1ccccc1N1CCN(C(=O)c2cc(-c3ccc(Br)cc3)on2)CC1`, the inhibition was 9.03% (inactive). Under `COc1cc(/C=C(\C#N)C(=O)Nc2ccc3ccccc3c2)c([N+](=O)[O-])cc1OC` stands -8.92% (inactive). The value for `COc1ccc(Nc2cc(Sc3ccc(OC)cc3)ncn2)cc1` was 8.03% (inactive); that for `O=C(c1ccc(-n2cnnn2)cc1)N1CCN(C(c2ccccc2)c2ccccc2)CC1` was 5.89% (inactive); that for `CCC(c1nnc(SCC(=O)NNC(=O)c2ccccc2)n1Cc1ccccc1)N(C)C` (configuration not stated) was -17.6% (inactive). Under `Cc1ccc(S(=O)(=O)N2CCN(CC(=O)N/N=C/c3ccc(Br)s3)CC2)cc1` stands 3.3% (inactive).

Turning to `O=C(CCc1ccccc1)NNC(=O)COc1ccc(Cl)cc1`, the inhibition is 4.21% (inactive). Under `CN1CCc2ccccc2C1Cc1ccccc1NC(=O)c1sc2ccccc2c1Cl` (configuration not stated) stands -9.49% (inactive).

For the compound `COc1ccc(NC(=O)N2CCC(Cc3ccccc3)CC2)cc1`, the inhibition was -4.45% (inactive). As for `COc1ccccc1CCNC(=O)C1CCN(C(=O)/C=C/c2ccccc2)CC1`, the inhibition is 6.37% (inactive). The value for `CCC(C)(C)NC(=O)c1cc([N+](=O)[O-])ccc1N1CCCCC1` was -7.53% (inactive); that for `Cc1nc2ccc(C(=O)N3CCN(c4ccccc4)CC3)cc2s1` was -10.1% (inactive). Under `Cc1cc(Cl)c2oc(C(=O)N3CCC(O)(c4ccccc4)CC3)c(C)c2c1` stands -14% (inactive); under `CCCC1CCC(=NNC(=S)NCCc2ccccc2)CC1` (configuration not stated), -11.9% (inactive); under `CCC1Nc2ncnc(N3CCN(c4ccccc4)CC3)c2N(Cc2ccc(Cl)cc2)C1=O` (configuration not stated), 69% (active).

In the case of `N#Cc1ccc(C(c2nnnn2CCc2ccccc2)N2CCCCCC2)cc1` (configuration not stated), the inhibition is 7.67% (inactive). The value for `FC(F)(F)Oc1ccccc1C(c1nnnn1C1CCCCC1)N1CCN(C/C=C/c2ccccc2)CC1` (configuration not stated) was 3.49% (inactive); that for `COc1cccc(-c2cc(C(=O)N3CCN(c4ccccc4OC)CC3)no2)c1` was 5.78% (inactive); that for `CC1(Cc2ccccc2C#N)C(=O)Nc2ccc(-c3ccc4[nH]ccc4c3)cc21` (configuration not stated) was -12.8% (inactive). Turning to `O=C(C(c1ccccc1)c1ccccc1)N1CCN(CC(O)COc2ccccc2)CC1` (configuration not stated), the inhibition was -10% (inactive).

Consider `N#Cc1ccc(C2=CC(=O)C[C@H](c3ccc(Cl)cc3)C2)cc1`, for which the inhibition was 9% (inactive). The value for `Cc1cccc(C)c1-n1nnnc1C(CCc1ccccc1)N1CCN(C/C=C/c2ccccc2)CC1` (configuration not stated) was -14.6% (inactive); that for `CCN1CCN(C(=O)CSc2ccc(C)cc2)CC1` was -12.6% (inactive); that for `Cc1ccc(-n2ncc3c(=O)n(-c4ccc(C)c(C)c4)c(-c4ccco4)nc32)cc1` was -11.1% (inactive).

For the compound `COc1ccc(/C=N/N=C/c2c[nH]c(=O)c(C#N)c2Nc2ccccc2)cc1`, the inhibition is -8.65% (inactive). The value for `O=C(/C=C/c1cccc(C(F)(F)F)c1)N1CCN(c2ccccn2)CC1` was -8.93% (inactive).

Consider `COc1ccc(CNC(=O)CN(c2ccc(OC)c(Cl)c2)S(=O)(=O)c2ccc(C)cc2)cc1`, for which the inhibition is -10.2% (inactive). With `Cc1ccc(CSCCNC(=O)CN(c2ccc(F)cc2)S(C)(=O)=O)cc1`, the inhibition is 3.75% (inactive). Under `O=C(NNC(=O)c1ccc2ccccc2c1)c1ccc(Cl)cc1` stands 7.62% (inactive). As for `COc1ccc(OCC(=O)N2CCN(C(=O)COc3ccccc3)CC2)cc1`, the inhibition is -7.53% (inactive). The value for `O=C(/C=C/c1ccc(Cl)cc1)N1CCN(c2ccccc2[N+](=O)[O-])CC1` was 3.83% (inactive). The value for `O=C(CCNS(=O)(=O)c1ccccc1)NCCSc1ccc(Br)cc1` was -8.38% (inactive). Under `CCOc1ccc(CN(Cc2ccco2)S(=O)(=O)c2ccc(-n3cnnn3)c(OC)c2)cc1` stands 4.57% (inactive); under `COc1ccc(-c2cc(C3CCN(c4ncccc4[N+](=O)[O-])CC3)[nH]n2)cc1`, 12% (inactive).

Regarding `Cc1ccc(OCC(=O)N2CCN(C(=O)c3cccnc3)CC2)cc1`, the inhibition was -9.4% (inactive). The value for `Cc1ccc2oc(=O)c3cnn(CC(=O)N(Cc4ccco4)C4CCCCC4)c3c2c1` was -17.5% (inactive); that for `Cc1cc(C)cc(Oc2nc3c(C)cccn3c(=O)c2/C=C(\C#N)C(=O)NC2CCS(=O)(=O)C2)c1` (configuration not stated) was -6.32% (inactive).

Regarding `COc1ccc(-n2c(Cc3cccn3C)nnc2SCC(=O)Nc2cc(C)cc(C)c2)cc1`, the inhibition was 5.9% (inactive). Turning to `CN(Cc1ccc(F)cc1)C(=O)COc1ccc2ccccc2c1`, the inhibition is 3.08% (inactive).

`O=C(Nc1ncc2c(n1)CC(c1ccco1)CC2=O)c1ccc(Cl)cc1` (configuration not stated): the inhibition is 8.95% (inactive).

`O=C(NCc1ccc(Cl)cc1)C1CCN(S(=O)(=O)c2cccs2)CC1`: the inhibition is 1.5% (inactive). Under `Cc1ccc(O/C=C2\OC(=O)c3ccccc32)cc1` stands -6.52% (inactive); under `O=C(COc1ccc2ccccc2c1)N1CCN(C(=O)c2cccs2)CC1`, 6.4% (inactive); under `O=C(COc1ccc(Cl)cc1)N1CCN(c2cccc(C(F)(F)F)c2)CC1`, 4.01% (inactive). The value for `Cc1ccc(-c2nn(-c3ccccc3)cc2/C=C/C(=O)Nc2cccc(S(N)(=O)=O)c2)cc1` was 7.52% (inactive); that for `Cc1cc(OCC(=O)N2CCN(c3ncccn3)CC2)ccc1Cl` was 2.13% (inactive). The value for `CCOc1ccc(CCN2C(=S)N([C@@H](CC(C)C)CN3CCC[C@@H]3CN3C(=S)NC[C@@H]3Cc3ccc(O)cc3)C[C@@H]2Cc2ccc(O)cc2)cc1` was -18.9% (inactive); that for `Cc1ccc(OCCNC(=O)CCNS(=O)(=O)c2ccc(Br)cc2)cc1` was -13% (inactive). Regarding `Fc1ccccc1/C=N/Nc1cc(N2CCCCC2)ncn1`, the inhibition is -5.12% (inactive). Take `Cc1ccc(S(=O)(=O)NCCNC(C)c2ccc(Br)cc2)cc1` (configuration not stated): the inhibition was 4.8% (inactive).

For the compound `CC(C)Cc1ccc(-c2cc3nc(NCc4cccc(Cl)c4)ccn3n2)cc1`, the inhibition was -21.1% (inactive). The value for `COc1ccccc1N1CCN(C(=O)c2cc(=O)c3cc(C)ccc3o2)CC1` was 2.71% (inactive); that for `O=C(CC(c1ccccc1)c1ccccc1)NCC(O)c1ccc([N+](=O)[O-])cc1` (configuration not stated) was -11% (inactive); that for `c1ccc(C(c2ccccc2)N2CCN(Cc3nnnn3C3CCCCC3)CC2)cc1` was 9.44% (inactive). Under `CC(=O)/C(=N\Nc1ccc(Cl)cc1Cl)Sc1cccc2cccnc12` stands -5.07% (inactive). The value for `O=C(Nc1ccc(S(=O)(=O)N2CCCCC2)cc1)C1CC(=O)N(c2ccc(F)cc2)C1` (configuration not stated) was 10.2% (inactive). With `O=C(c1cc(=O)c2ccccc2o1)N1CCN(c2ccccc2)CC1`, the inhibition is 2.55% (inactive). Under `Cc1cc(C)c2c(=O)n3c(nc2c1)C(CC(C)C)NC(=O)c1cc2ccccc2cc1-3` (configuration not stated) stands 7.36% (inactive); under `Cc1cccc(-n2c(O)c(C=Nc3ccccc3N)c(=O)[nH]c2=O)c1`, 1.72% (inactive); under `COc1ccc(-c2cn(-c3ccc(OC)cc3)c(=S)[nH]2)cc1`, 3.97% (inactive). Under `COc1ccc(/C=C/C(=O)c2ccc(OC)cc2O)cc1` stands -7.89% (inactive); under `Fc1ccc(N2CCN(Cc3cnc(Oc4ccc(Br)cc4)s3)CC2)cc1`, 3.88% (inactive); under `CC(C)Cn1c(N2CCN(C(=O)/C=C/c3ccccc3)CC2)nc2ccccc21`, -6.12% (inactive). With `Cc1cccc(N2CCN(C(=O)c3cc4c(=O)[nH]c5ccccc5c4n3C)CC2)c1C`, the inhibition is 5.01% (inactive). Under `Cc1ccc2oc(=O)c3cnn(CC(=O)N4CCCCCC4)c3c2c1` stands 6.6% (inactive). Regarding `COc1ccc(C(c2nnnn2C2CCCC2)N2CCN(C/C=C/c3ccccc3)CC2)cc1` (configuration not stated), the inhibition was -12.2% (inactive). The value for `COc1cccc(NC(=O)Cn2c3ccccc3c3nc4n(c(=O)c32)CCS4)c1` was -5.55% (inactive); that for `Cc1cccc(NC(=O)CN2CCN(C(=O)C3CCN(C(=O)/C=C/c4ccccc4)CC3)CC2)c1C` was -13.5% (inactive).

(Values after PubChem BioAssay AID652176 (Sanford-Burnham Center for Chemical Genomics, 2013).)
